Results published in PubChem BioAssay AID1159580 (chemical genetic matrix, 2015).
Where “and” joins values, the source holds several entries; their conditions need not be identical. Equal values may be shown once. The campaign covered roughly 5,500 compounds. About 2,000 (36%) were called active. Not shown: some 18% with an inconclusive outcome. No stated cut-off is given here; in the data, active means normalized growth mostly below about 0.91 (no sharp cut-off); inconclusive means no clear call, values can overlap the other calls; inactive means mostly above about 0.92. The list shows a part of the results. Some compounds were tested as several samples or in several runs, with calls that do not always agree.

Assay: chemical genetic growth profiling, strain panel (AID 1159580);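 further: tested at 20 µM; growth read once vehicle control cultures reached saturation at 30 °C; 1 = growth at the plate median or of vehicle wells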
Conditions: growth OD

Measured: normalized growth

CCN(CC)C(=S)SSC(=S)N(CC)CC
inactive: S. cerevisiae deletion strains, locus YOL147C, strain pex11, stronger effect = lower value 0.946
0.0528 (active) and 0.999 (inactive): S. cerevisiae deletion strains, locus YPL241C, strain CIN2, stronger effect = lower value
0.0635 (active) and 0.949 (inactive): S. cerevisiae deletion strains, locus YJR075W, strain HOC1, stronger effect = lower value
0.0502 (active) and 0.997 (inactive): S. cerevisiae deletion strains, locus YNL322C, strain KRE1, stronger effect = lower value
active: S. cerevisiae deletion strains, locus YKL009W, strain mrt4, stronger effect = lower value 0.606 | S. cerevisiae deletion strains, locus YKL068W, stronger effect = lower value 0.0556 | S. cerevisiae deletion strains, locus YKL085W, strain MDH1 (second series), stronger effect = lower value 0.0512 | S. cerevisiae deletion strains, locus YKL085W, strain MDH1, stronger effect = lower value 0.0512 | S. cerevisiae deletion strains, locus YKL160W, strain elf1, stronger effect = lower value 0.0678 | S. cerevisiae deletion strains, locus YKL190W, strain CNB1, stronger effect = lower value 0.0509 | S. cerevisiae deletion strains, locus YKR001C, strain vps1, stronger effect = lower value 0.0705 | S. cerevisiae deletion strains, locus YKR026C, strain gcn3, stronger effect = lower value 0.0628 | S. cerevisiae deletion strains, locus YKR091W, strain srl3, stronger effect = lower value 0.0583 | S. cerevisiae deletion strains, locus YLL001W, strain dnm1, stronger effect = lower value 0.0613 | S. cerevisiae deletion strains, locus YLL026W, stronger effect = lower value 0.0601 | S. cerevisiae deletion strains, locus YLL041C, strain sdh2, stronger effect = lower value 0.0577 | S. cerevisiae deletion strains, locus YLR027C, strain aat2, stronger effect = lower value 0.0572 | S. cerevisiae deletion strains, locus YLR039C, strain RIC1, stronger effect = lower value 0.0861 | S. cerevisiae deletion strains, locus YLR058C, strain SHM2, stronger effect = lower value 0.0583 | S. cerevisiae deletion strains, locus YLR102C, strain apc9, stronger effect = lower value 0.0612 | S. cerevisiae deletion strains, locus YLR113W, strain HOG1, stronger effect = lower value 0.133 | S. cerevisiae deletion strains, locus YLR221C, strain rsa3, stronger effect = lower value 0.0619 | S. cerevisiae deletion strains, locus YLR258W, strain gsy2, stronger effect = lower value 0.0609 | S. cerevisiae deletion strains, locus YLR262C, strain YPT6 (second series), stronger effect = lower value 0.0822 | S. cerevisiae deletion strains, locus YLR262C, strain YPT6, stronger effect = lower value 0.109 | S. cerevisiae deletion strains, locus YLR268W, strain sec22, stronger effect = lower value 0.061 | S. cerevisiae deletion strains, locus YLR320W, strain mms22, stronger effect = lower value 0.087 | S. cerevisiae deletion strains, locus YLR330W, strain CHS5, stronger effect = lower value 0.0617 | S. cerevisiae deletion strains, locus YLR342W, strain FKS1 (second series), stronger effect = lower value 0.0677 | S. cerevisiae deletion strains, locus YLR342W, strain FKS1, stronger effect = lower value 0.0645 | S. cerevisiae deletion strains, locus YLR357W, strain rsc2, stronger effect = lower value 0.119 | S. cerevisiae deletion strains, locus YLR370C, strain arc18, stronger effect = lower value 0.0622 | S. cerevisiae deletion strains, locus YLR371W, strain rom2, stronger effect = lower value 0.0655 | S. cerevisiae deletion strains, locus YLR384C, strain iki3, stronger effect = lower value 0.0605 | S. cerevisiae deletion strains, locus YLR418C, strain cdc73, stronger effect = lower value 0.0926 | S. cerevisiae deletion strains, locus YML016C, strain PPZ1, stronger effect = lower value 0.052 | S. cerevisiae deletion strains, locus YML032C, strain rad52, stronger effect = lower value 0.263 | S. cerevisiae deletion strains, locus YML120C, strain ndi1, stronger effect = lower value 0.0591 | S. cerevisiae deletion strains, locus YML124C, strain tub3, stronger effect = lower value 0.0572 | S. cerevisiae deletion strains, locus YMR058W, strain fet3, stronger effect = lower value 0.0624 | S. cerevisiae deletion strains, locus YMR078C, strain ctf18, stronger effect = lower value 0.073 | S. cerevisiae deletion strains, locus YMR125W, strain sto1, stronger effect = lower value 0.0735 | S. cerevisiae deletion strains, locus YMR129W, stronger effect = lower value 0.0588 | S. cerevisiae deletion strains, locus YMR205C, strain PFK2, stronger effect = lower value 0.088 | S. cerevisiae deletion strains, locus YMR223W, strain ubp8, stronger effect = lower value 0.0608 | S. cerevisiae deletion strains, locus YMR231W, strain pep5, stronger effect = lower value 0.0654 | S. cerevisiae deletion strains, locus YMR263W, strain SAP30, stronger effect = lower value 0.0587 | S. cerevisiae deletion strains, locus YMR307W, strain GAS1, stronger effect = lower value 0.0974 | S. cerevisiae deletion strains, locus YNL067W, strain RPL9B, stronger effect = lower value 0.0505 | S. cerevisiae deletion strains, locus YNL071W, strain lat1, stronger effect = lower value 0.0618 | S. cerevisiae deletion strains, locus YNL128W, strain TEP1, stronger effect = lower value 0.0626 and 0.0798 | S. cerevisiae deletion strains, locus YNL153C, strain GIM3, stronger effect = lower value 0.0777 | S. cerevisiae deletion strains, locus YNL175C, strain NOP13, stronger effect = lower value 0.342 | S. cerevisiae deletion strains, locus YNL183C, strain NPR1, stronger effect = lower value -0.00035 | S. cerevisiae deletion strains, locus YNL197C, strain WHI3, stronger effect = lower value 0.0658 | S. cerevisiae deletion strains, locus YNL209W, strain ssb2, stronger effect = lower value 0.06 | S. cerevisiae deletion strains, locus YNL224C, strain SQS1, stronger effect = lower value 0.179 | S. cerevisiae deletion strains, locus YNL233W, strain BNI4, stronger effect = lower value 0.0544 | S. cerevisiae deletion strains, locus YNL248C, strain rpa49, stronger effect = lower value 0.0771 | S. cerevisiae deletion strains, locus YNL250W, strain rad50, stronger effect = lower value 0.0637 | S. cerevisiae deletion strains, locus YNL271C, strain bni1, stronger effect = lower value 0.0645 | S. cerevisiae deletion strains, locus YNL298W, strain CLA4, stronger effect = lower value 0.0615 | S. cerevisiae deletion strains, locus YNL307C, strain MCK1, stronger effect = lower value 0.0703 | S. cerevisiae deletion strains, locus YNL322C, strain KRE1 (second series), stronger effect = lower value 0.0666 | S. cerevisiae deletion strains, locus YNR049C, strain mso1, stronger effect = lower value 0.0606 | S. cerevisiae deletion strains, locus YNR052C, strain pop2, stronger effect = lower value 0.138 | S. cerevisiae deletion strains, locus YOL006C, strain TOP1, stronger effect = lower value 0.104 | S. cerevisiae deletion strains, locus YOL012C, strain htz1 0.179 | S. cerevisiae deletion strains, locus YOR001W, strain rrp6, stronger effect = lower value 0.0666 | S. cerevisiae deletion strains, locus YOR061W, strain CKA2, stronger effect = lower value 0.0499 | S. cerevisiae deletion strains, locus YOR069W, strain VPS5, stronger effect = lower value 0.0518 | S. cerevisiae deletion strains, locus YOR070C, strain gyp1, stronger effect = lower value 0.0741 | S. cerevisiae deletion strains, locus YOR080W, strain dia2, stronger effect = lower value 0.0684 | S. cerevisiae deletion strains, locus YOR083W, strain WHI5 (second series), stronger effect = lower value 0.0704 | S. cerevisiae deletion strains, locus YOR083W, strain WHI5, stronger effect = lower value 0.0659 | S. cerevisiae deletion strains, locus YOR106W, strain vam3, stronger effect = lower value 0.0652 | S. cerevisiae deletion strains, locus YOR136W, strain idh2, stronger effect = lower value 0.0727 | S. cerevisiae deletion strains, locus YOR144C, strain elg1, stronger effect = lower value 0.803 | S. cerevisiae deletion strains, locus YOR184W, strain ser1, stronger effect = lower value 0.0638 | S. cerevisiae deletion strains, locus YOR231W, strain MKK1, stronger effect = lower value 0.117 | S. cerevisiae deletion strains, locus YOR265W, strain rbl2, stronger effect = lower value 0.0575 | S. cerevisiae deletion strains, locus YOR270C, strain vph1, stronger effect = lower value 0.0967 | S. cerevisiae deletion strains, locus YOR290C, strain snf2, stronger effect = lower value 0.627 | S. cerevisiae deletion strains, locus YOR316C, strain cot1, stronger effect = lower value 0.0596 | S. cerevisiae deletion strains, locus YPL051W, strain arl3, stronger effect = lower value 0.0672 | S. cerevisiae deletion strains, locus YPL055C, strain LGE1, stronger effect = lower value 0.0641 | S. cerevisiae deletion strains, locus YPL078C, strain atp4, stronger effect = lower value 0.0676 | S. cerevisiae deletion strains, locus YPL106C, strain sse1, stronger effect = lower value 0.103 | S. cerevisiae deletion strains, locus YPL240C, strain hsp82, stronger effect = lower value 0.0557 | S. cerevisiae deletion strains, locus YPL256C, strain CLN2, stronger effect = lower value 0.13 | S. cerevisiae deletion strains, locus YPR119W, strain clb2, stronger effect = lower value 0.0619 | S. cerevisiae deletion strains, locus YPR141C, strain kar3, stronger effect = lower value 0.0641 | S. cerevisiae deletion strains, locus YPR163C, strain tif3, stronger effect = lower value 0.0693 | S. cerevisiae deletion strains, locus YPR167C, strain met16, stronger effect = lower value 0.0622 | S. cerevisiae deletion strains, strain wtn01, stronger effect = lower value 0.0586 | S. cerevisiae strains, strain wild type, stronger effect = lower value 0.05
